Out of some 5,500 compounds screened, about 2,000 (36%) were called active. Roughly 18% stayed inconclusive and do not appear here. No stated cut-off is given here; in the data, active means normalized growth mostly below about 0.91 (no sharp cut-off); inconclusive means no clear call, values can overlap the other calls; inactive means mostly above about 0.92. The list shows a part of the results.
Assay: chemical genetic growth profiling, strain panel (AID 1159580);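 further: tested at 20 µM; growth read once vehicle control cultures reached saturation at 30 °C; 1 = growth at the plate median or of vehicle wells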
Details: growth OD

Measured: normalized growth

O=C(O)/C=C/c1ccc(O)c(O)c1
inactive: S. cerevisiae deletion strains, locus YJR043C, strain POL32, stronger effect = lower value 1.01 | S. cerevisiae deletion strains, locus YJR066W, strain TOR1, stronger effect = lower value 0.95 | S. cerevisiae deletion strains, locus YKL009W, strain mrt4, stronger effect = lower value 1.05 | S. cerevisiae deletion strains, locus YKL068W, stronger effect = lower value 1.01 | S. cerevisiae deletion strains, locus YKL085W, strain MDH1 (second series), stronger effect = lower value 1.02 | S. cerevisiae deletion strains, locus YKL085W, strain MDH1, stronger effect = lower value 1.02 | S. cerevisiae deletion strains, locus YKL160W, strain elf1, stronger effect = lower value 1 | S. cerevisiae deletion strains, locus YKL190W, strain CNB1, stronger effect = lower value 1.01 | S. cerevisiae deletion strains, locus YKR001C, strain vps1, stronger effect = lower value 1 | S. cerevisiae deletion strains, locus YKR026C, strain gcn3, stronger effect = lower value 1 | S. cerevisiae deletion strains, locus YKR091W, strain srl3, stronger effect = lower value 1 | S. cerevisiae deletion strains, locus YLL001W, strain dnm1, stronger effect = lower value 0.992 | S. cerevisiae deletion strains, locus YLL026W, stronger effect = lower value 0.992 | S. cerevisiae deletion strains, locus YLL041C, strain sdh2, stronger effect = lower value 1 | S. cerevisiae deletion strains, locus YLR027C, strain aat2, stronger effect = lower value 0.989 | S. cerevisiae deletion strains, locus YLR039C, strain RIC1, stronger effect = lower value 1.01 | S. cerevisiae deletion strains, locus YLR058C, strain SHM2, stronger effect = lower value 1.01 | S. cerevisiae deletion strains, locus YLR102C, strain apc9, stronger effect = lower value 1.01 | S. cerevisiae deletion strains, locus YLR113W, strain HOG1, stronger effect = lower value 0.985 | S. cerevisiae deletion strains, locus YLR221C, strain rsa3, stronger effect = lower value 1 | S. cerevisiae deletion strains, locus YLR258W, strain gsy2, stronger effect = lower value 0.999 | S. cerevisiae deletion strains, locus YLR262C, strain YPT6 (second series), stronger effect = lower value 0.993 | S. cerevisiae deletion strains, locus YLR262C, strain YPT6, stronger effect = lower value 0.998 | S. cerevisiae deletion strains, locus YLR268W, strain sec22, stronger effect = lower value 1.03 | S. cerevisiae deletion strains, locus YLR320W, strain mms22, stronger effect = lower value 1.02 | S. cerevisiae deletion strains, locus YLR330W, strain CHS5, stronger effect = lower value 1.02 | S. cerevisiae deletion strains, locus YLR342W, strain FKS1 (second series), stronger effect = lower value 1.07 | S. cerevisiae deletion strains, locus YLR342W, strain FKS1, stronger effect = lower value 1.01 | S. cerevisiae deletion strains, locus YLR357W, strain rsc2, stronger effect = lower value 1.01 | S. cerevisiae deletion strains, locus YLR370C, strain arc18, stronger effect = lower value 1 | S. cerevisiae deletion strains, locus YLR371W, strain rom2, stronger effect = lower value 1.01 | S. cerevisiae deletion strains, locus YLR384C, strain iki3, stronger effect = lower value 0.999 | S. cerevisiae deletion strains, locus YLR418C, strain cdc73, stronger effect = lower value 1.05 | S. cerevisiae deletion strains, locus YML016C, strain PPZ1, stronger effect = lower value 1.01 | S. cerevisiae deletion strains, locus YML032C, strain rad52, stronger effect = lower value 0.998 | S. cerevisiae deletion strains, locus YML120C, strain ndi1, stronger effect = lower value 1.01 | S. cerevisiae deletion strains, locus YML124C, strain tub3, stronger effect = lower value 1 | S. cerevisiae deletion strains, locus YMR058W, strain fet3, stronger effect = lower value 1.01 | S. cerevisiae deletion strains, locus YMR078C, strain ctf18, stronger effect = lower value 1.01 | S. cerevisiae deletion strains, locus YMR125W, strain sto1, stronger effect = lower value 1 | S. cerevisiae deletion strains, locus YMR129W, stronger effect = lower value 1 | S. cerevisiae deletion strains, locus YMR205C, strain PFK2, stronger effect = lower value 0.999 | S. cerevisiae deletion strains, locus YMR223W, strain ubp8, stronger effect = lower value 0.997 | S. cerevisiae deletion strains, locus YMR231W, strain pep5, stronger effect = lower value 0.98 | S. cerevisiae deletion strains, locus YMR307W, strain GAS1, stronger effect = lower value 1.04 | S. cerevisiae deletion strains, locus YNL067W, strain RPL9B, stronger effect = lower value 0.994 | S. cerevisiae deletion strains, locus YNL071W, strain lat1, stronger effect = lower value 1.01 | S. cerevisiae deletion strains, locus YNL153C, strain GIM3, stronger effect = lower value 0.999 | S. cerevisiae deletion strains, locus YNL175C, strain NOP13, stronger effect = lower value 1 | S. cerevisiae deletion strains, locus YNL183C, strain NPR1, stronger effect = lower value 0.971 | S. cerevisiae deletion strains, locus YNL197C, strain WHI3, stronger effect = lower value 1.01 | S. cerevisiae deletion strains, locus YNL209W, strain ssb2, stronger effect = lower value 0.998 | S. cerevisiae deletion strains, locus YNL224C, strain SQS1, stronger effect = lower value 0.997 | S. cerevisiae deletion strains, locus YNL233W, strain BNI4, stronger effect = lower value 1 | S. cerevisiae deletion strains, locus YNL248C, strain rpa49, stronger effect = lower value 1 | S. cerevisiae deletion strains, locus YNL250W, strain rad50, stronger effect = lower value 1 | S. cerevisiae deletion strains, locus YNL271C, strain bni1, stronger effect = lower value 0.998 | S. cerevisiae deletion strains, locus YNL298W, strain CLA4, stronger effect = lower value 0.98 | S. cerevisiae deletion strains, locus YNL307C, strain MCK1, stronger effect = lower value 1.01 | S. cerevisiae deletion strains, locus YNL322C, strain KRE1 (second series), stronger effect = lower value 0.998 | S. cerevisiae deletion strains, locus YNL322C, strain KRE1, stronger effect = lower value 1.02 | S. cerevisiae deletion strains, locus YNR049C, strain mso1, stronger effect = lower value 1.01 | S. cerevisiae deletion strains, locus YNR052C, strain pop2, stronger effect = lower value 0.993 | S. cerevisiae deletion strains, locus YOL012C, strain htz1 0.725 | S. cerevisiae deletion strains, locus YOL147C, strain pex11, stronger effect = lower value 1.01 | S. cerevisiae deletion strains, locus YOR001W, strain rrp6, stronger effect = lower value 1.02 | S. cerevisiae deletion strains, locus YOR061W, strain CKA2, stronger effect = lower value 1.02 | S. cerevisiae deletion strains, locus YOR069W, strain VPS5, stronger effect = lower value 1.01 | S. cerevisiae deletion strains, locus YOR070C, strain gyp1, stronger effect = lower value 0.972 | S. cerevisiae deletion strains, locus YOR080W, strain dia2, stronger effect = lower value 1 | S. cerevisiae deletion strains, locus YOR083W, strain WHI5 (second series), stronger effect = lower value 1.01 | S. cerevisiae deletion strains, locus YOR083W, strain WHI5, stronger effect = lower value 1 | S. cerevisiae deletion strains, locus YOR106W, strain vam3, stronger effect = lower value 1.04 | S. cerevisiae deletion strains, locus YOR136W, strain idh2, stronger effect = lower value 1.02 | S. cerevisiae deletion strains, locus YOR144C, strain elg1, stronger effect = lower value 1.01 | S. cerevisiae deletion strains, locus YOR184W, strain ser1, stronger effect = lower value 1 | S. cerevisiae deletion strains, locus YOR231W, strain MKK1, stronger effect = lower value 1.03 | S. cerevisiae deletion strains, locus YOR265W, strain rbl2, stronger effect = lower value 0.988 | S. cerevisiae deletion strains, locus YOR270C, strain vph1, stronger effect = lower value 1 | S. cerevisiae deletion strains, locus YOR290C, strain snf2, stronger effect = lower value 1.01 | S. cerevisiae deletion strains, locus YOR316C, strain cot1, stronger effect = lower value 1 | S. cerevisiae deletion strains, locus YPL051W, strain arl3, stronger effect = lower value 0.994 | S. cerevisiae deletion strains, locus YPL055C, strain LGE1, stronger effect = lower value 1.01 | S. cerevisiae deletion strains, locus YPL078C, strain atp4, stronger effect = lower value 1 | S. cerevisiae deletion strains, locus YPL106C, strain sse1, stronger effect = lower value 0.992 | S. cerevisiae deletion strains, locus YPL240C, strain hsp82, stronger effect = lower value 1 | S. cerevisiae deletion strains, locus YPL256C, strain CLN2, stronger effect = lower value 0.985 | S. cerevisiae deletion strains, locus YPR119W, strain clb2, stronger effect = lower value 1.01 | S. cerevisiae deletion strains, locus YPR141C, strain kar3, stronger effect = lower value 1.04 | S. cerevisiae deletion strains, locus YPR163C, strain tif3, stronger effect = lower value 1 | S. cerevisiae deletion strains, locus YPR167C, strain met16, stronger effect = lower value 1.02 | S. cerevisiae deletion strains, strain wtn01, stronger effect = lower value 1.04 | S. cerevisiae strains, strain wild type, stronger effect = lower value 1.01
